# TDP-43 yeast inh = inhibitors of TDP-43 toxicity in yeast. Potency, µM (highest dose often 46.1 µM), inactives show at the top dose growth rescue (activation), most hits filed as activators. 1.8% of 410,000 active. AID 652104. TDP-43 expressing yeast growth rescue, BacTiter-Glo, 24 h; further: % of control where 0% means no effect; nearly all actives have a fitted effect of over 50% in size
#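 Cell-based yeast growth screen: TDP-43 expression induced in galactose, inoculum OD600=0.02 after raffinose pregrowth to mid-log. Read-out BacTiter-Glo luminescence at 24 hr, 30 deg C; inhibition of toxicity seen as signal increase.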
# FUS yeast rescue = suppressors of FUS proteinopathy in yeast | S. cerevisiae FUS-expressing, growth rescue, OD600, 24 h | Potency, µM (titrated, usually from 76.6 µM), most hits filed as activators | 0.24% of 390,000 active | AID 1347120;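 further: plate controls were DMSO vehicle for no effect and reference control for full effect; nearly all actives have a fitted effect of over 55% in size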
#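 Cultures pregrown in 2.5% raffinose medium are shifted to minimal medium containing 2% galactose to express toxic FUS. Compounds are tested at several concentrations. After 24hr at 30C, growth is quantified at 600 nm absorbance.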
# Abeta rescue = A-beta toxicity reversal in yeast; AID 1347071; 0.063% of 410,000 active; yeast expressing A-beta42, growth rescue, OD600, 48 h; response scale: 0% DMSO, 100% iron-clioquinol control; Potency, µM (top dose mostly 46.1 µM), most hits filed as activators; further: nearly all actives have a fitted effect of over 55% in size
#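 Yeast A-beta toxicity model in growth medium with pinned compounds, 48 h at 30 C; growth read as absorbance at 600 nm. Normalized to FeCl3/clioquinol equimolar mix (positive) and DMSO (negative).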
# aSyn yeast inh = inhibitors of alpha-synuclein toxicity in yeast; Yeast expressing alpha-synuclein, growth rescue, BacTiter-Glo, 24 h; Potency, µM (top dose mostly 46.1 µM), for inactives: at the top dose growth rescue (activation), most hits filed as activators; 0.14% of 370,000 active; AID 652106; further: % of control where 0% means no effect; nearly all actives have a fitted effect of over 65% in size
#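 Screening used galactose-induced yeast with toxic alpha-synuclein levels, exposed to compound for 24 hr at 30 deg C. Cell growth, read with BacTiter-Glo luminescence, gave the measured signal.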
# * hit, by the source's call; i = inactive; ? = inconclusive; nt = not tested or not shown; ! = not active in a repeat; [ ] = another dose, or the depositor's remark. Most compounds without a hit are left out; they make up all but 2.1% or so of the library. The call rests on the fitted dose curve; in most records, active means well fitted curve in the direction sought with a large enough effect; inconclusive means small, poorly fitted or top-dose-only effect, or another doubt; inactive means no such curve, though single readings can be large; an effect the other way counts as inactive or inconclusive. Potency means the concentration at half of the fitted maximal effect.
SMILES,TDP-43 yeast inh,FUS yeast rescue,Abeta rescue,aSyn yeast inh
CC1CCCCN1C(=S)NC(=O)c1cc(Br)ccc1Cl (stereo unspecified),25µM*,i,i,13%
Cc1cn2c(=O)cc(COC(=O)c3cccc(NC(=O)COc4ccccc4Cl)c3)nc2s1,21%,i,i,nt
Clc1cccc(CNc2ncnc3c2nc2n3CCCC2)c1,13µM*,i,?,nt
CC(C)NC(=O)COC(=O)CNC(=O)C1CCCCC1,nt,nt,nt,0%
Nc1nonc1-n1nnc(C(=O)N/N=C/c2cc(Br)ccc2O)c1CNc1ccccc1,1%,i,i,-4%
COc1ccc(C2c3[nH]c4ccccc4c3C[C@H]3C(=O)N(c4ccccc4C(=O)N4CCC(C(=O)O)CC4)C(=O)N23)cc1 (stereo partly specified),7%,22µM*,i,0%
O=C(Nc1ccccc1)Nc1nc2ncccn2c1-c1ccc(F)cc1,nt,i,nt,nt
C=CCNc1nc(-c2ccc([N+](=O)[O-])cc2)cs1,?,i,i,3%
N/C(Cc1cccc2ccccc12)=N\OC(=O)COc1ccccc1,22µM*,nt,i,-24%
O=C(/C=C/c1cccc([N+](=O)[O-])c1)NCCSCc1cccc(Cl)c1,22µM*,i,i,23%
Nc1nc(NCc2cccc(Cl)c2)c2[nH]cnc2n1,nt,nt,nt,-2%
Cc1ccc(C)c(N/N=C2\CCCNC2=O)c1,20µM*,nt,i,-17%
CC(C)C(=O)Nc1ccc(/C=C2\C=Cc3ccccc32)cc1,nt,nt,nt,1%
CCOc1ccccc1-c1nc(-c2ccncc2)no1,18µM*,i,i,10%
CC1(Cc2cccc(C(N)=O)c2)C(=O)Nc2c(Cl)cccc21 (stereo unspecified),24%,i,i,0%
O=c1oc2cc(O)ccc2c2c1CCCC2,13µM*,i,i,14%
Cc1cccc(NC(=O)c2ccc(COc3ccc(Cl)cc3Cl)o2)n1,18µM*,?,i,-5%
Cc1csc(NC(=O)c2ccc(COc3cccc(Cl)c3)o2)n1,nt,i,nt,nt
O=C(NCc1ccccc1)c1cc(C2CCCN(C(=O)CCCc3ccccc3)C2)on1 (stereo unspecified),35µM*,i,i,-3%
COc1cc2nc(N3CCCN(C)CC3)nc(OC3CCN(C)CC3)c2cc1OC,nt,nt,nt,-1%
N/C(=N\OC(=O)CC1CCCCC1)c1ccccn1,16µM*,i,i,4%
CCN(CC)c1nc(-c2ccc(C(C)(C)C)cc2)nc2ccccc12,11%,i,i,nt
O=C(CCCC(=O)OCC(Cl)=C(Cl)Cl)Nc1cccc2ccccc12,20%,i,i,-5%
CC1(Cc2cccc(C(F)(F)F)c2)C(=O)Nc2c(Cl)cccc21 (stereo unspecified),0%,i,i,22µM*
Cc1nn(-c2ccccc2)c2c1N(CCCC(=O)NCc1ccc(OC(C)C)cc1)C(=O)CS2,28µM*,i,i,nt
SMILES,TDP-43 yeast inh,FUS yeast rescue,Abeta rescue,aSyn yeast inh
O=C(CNC(=O)c1ccccc1Br)N/N=C/c1cc(Br)ccc1O,-3%,i,i,3%
O=C(Nc1ccc2c(c1)OCO2)c1cc(C2CCCCN2C(=O)c2ccc3ccccc3c2)on1 (stereo unspecified),20%,35µM*,i,4%
CCOC(=O)Nc1ccc2c(c1)N(C(=O)CN(C)C)c1ccccc1S2,-5%,i,i,-3%
CC(C)Cc1nn2c(=O)cc(COC(=O)c3ccc(NC(=O)CCc4ccccc4)cc3)nc2s1,22%,i,i,nt
CCC(=O)N1CCN(c2ccc(NC(=O)c3ccc4c(c3)OCCO4)cc2)CC1,-24%,i,i,-5%
COc1ccc(C(=O)/C=C/c2ccc(OC)c(O)c2)c(F)c1,22µM*,nt,i,-4%
CCOC(=O)c1ccccc1NS(=O)(=O)c1ccc(N2CCCCS2(=O)=O)cc1,18%[9.22 µM],i,i,nt
Cc1ccc(S(=O)(=O)CCC(=O)OCc2ccc(Cl)cc2)cc1,25µM*,nt,i,13%
COc1ccc(/C=C/C(=O)c2ccc[nH]2)cc1OC,?,i,i,17%
CC(C)C[C@H]1COc2cc(Br)ccc2S(=O)(=O)N1Cc1cn(Cc2ccc(Br)cc2)nn1,nt,i,nt,nt
C#CCOCCOCCOCCNc1nc(N2CCN(C(=O)CCCCCCCCCCNC(=O)[C@H](CCCCN)n3cc(C)nn3)CC2)nc(N2CCN(C(=O)CCCCCCCCCCNC(=O)[C@@H]([C@H](C)O)n3cc(C)nn3)CC2)n1,5%,11µM*,i,0%
COc1ccc([C@H]2CC(=O)C=C(c3cccc(C(C)C)c3)C2)cc1,12%,i,i,-4%
CC1(Cc2ccc(Cl)cc2)C(=O)Nc2c(Cl)cccc21 (stereo unspecified),?,i,i,5µM*
COc1ccc(C2=CC(=O)C[C@H](c3ccc(OC)c(OC)c3)C2)cc1,13%,i,i,12%
Nc1nonc1C(=O)N/N=C/c1cc(Br)ccc1O,2.8µM*,i,10µM*,?
COc1ccc(CCNc2cc(C)nc3c(-c4ccc(Cl)cc4)cnn23)cc1OC,18µM*,?,i,12%
COc1cc2nc(N3CCCCC3)nc(NC3CCN(Cc4ccccc4)CC3)c2cc1OC,nt,nt,nt,-2%
COc1ccc(OC)c(NC(=O)CC2SC(=Nc3ccccc3)N(CCc3ccccn3)C2=O)c1 (stereo unspecified),2%,35µM*,i,8%
Cc1cccc(N2CCN(C(=O)c3ccc4c(c3)c(C)c(C)n4C)CC2C)c1 (stereo unspecified),16µM*,?,i,1%
C#CCNC(=O)C1=C[C@@H](c2csc3ccccc23)C[C@@H](OCc2ccc(CO)cc2)O1,25µM*,i,i,8%
COc1cc(C=O)ccc1OCc1cccc(Br)c1,20µM*,nt,i,14%
